Our source for the larval motility values is the supplement of paper PMC8540655.

Values without a mark were called inactive.

This experiment concerns Aedes aegypti larvae. Description: larval motility relative to same well at 0 h (fraction); higher = more motile (less active compound), active = 0.4 or less. The following applies: 10 µM. The essentials:
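Compounds at 10 µM (1% v/v DMSO) were applied to about 10 Aedes aegypti larvae per well in 100 µL, with every plate including solvent and larvicide control wells. Motility movies were taken with INVAPP at 0, 2 and 24 h, and results are medians of three independent larval batches. Relative motility is each well's score expressed as a fraction of its own first score.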

For the compound `CC1(C)[C@H](C(=O)O)N2C(=O)C[C@H]2S1(=O)=O`, the larval motility by setting is: (2 h) 0.965; (24 h) 1.35.
The corresponding values for `Clc1cccc(-c2nnc(-c3ccccc3)o2)c1` are 0.402 and 0.691.
Take `O=c1oc2ccc(Br)cc2cc1CSc1ncc[nH]1`: the larval motility reads like this: (2 h) 0.806; (24 h) 0.972.
The corresponding values for `N[C@H](CCC(=O)N[C@@H](Cc1c[nH]c2ccccc12)C(=O)O)C(=O)O` are 0.936 and 0.838.
For the compound `O=c1[nH]c(=O)n(Cc2cccc(Oc3ccccc3)c2)cc1Nc1ccccc1`, the larval motility reads like this: (2 h) 0.698; (24 h) 0.791.
The corresponding values for `Clc1ccc(COC(Cn2ccnc2)c2ccc(Cl)cc2Cl)c(Cl)c1` (centres undefined) are 0.499 and 0.677.
For `CCc1ccccc1OCCN1CCCCCC1`, in that order: 1.18 and 1.21.
Consider `COc1ccc2c(c1)cc(CNC(=O)c1cc3ccccc3o1)n2CC(=O)O`, for which the larval motility was 0.674 (2 h) and 0.871 (24 h).
The corresponding values for `COc1ccc2sc3c(c2c1)NC(C)CNC3=O` (centres undefined) are 0.748 and 0.959.
With `C[C@H](Cn1cnc2c(N)ncnc21)OCP(=O)(O)O`, the larval motility runs as follows: (2 h) 1.31; (24 h) 1.07.
Turning to `COc1ccc(C2=CC(c3c(F)cccc3Cl)n3ncnc3N2)cc1` (centres undefined), the larval motility reads like this: (2 h) 0.637; (24 h) 0.619.
On to `N[C@@H]1CN(c2c(F)cc3c(=O)c(C(=O)O)cn([C@@H]4C[C@@H]4F)c3c2Cl)CC12CC2`, for which the larval motility reads like this: (2 h) 0.745; (24 h) 1.11.
